Hits are enriched below; roughly 11% of the tested compounds scored in any of these assays.
ALOX12 inhib: inhibitors of human 12-lipoxygenase (ALOX12). purified 12-hLO, xylenol orange hydroperoxide absorbance. AID 1452. 0.12% of 150,000 active. Potency, µM (doses to about 57.1 µM), without a hit: top-dose activity change, negative = inhibition, hits mostly inhibitors; also: potency is read from the fitted curve at half-maximal effect; nearly all actives have a fitted effect of over 55% in size
Target sequence (P18054 whole entry, looked up): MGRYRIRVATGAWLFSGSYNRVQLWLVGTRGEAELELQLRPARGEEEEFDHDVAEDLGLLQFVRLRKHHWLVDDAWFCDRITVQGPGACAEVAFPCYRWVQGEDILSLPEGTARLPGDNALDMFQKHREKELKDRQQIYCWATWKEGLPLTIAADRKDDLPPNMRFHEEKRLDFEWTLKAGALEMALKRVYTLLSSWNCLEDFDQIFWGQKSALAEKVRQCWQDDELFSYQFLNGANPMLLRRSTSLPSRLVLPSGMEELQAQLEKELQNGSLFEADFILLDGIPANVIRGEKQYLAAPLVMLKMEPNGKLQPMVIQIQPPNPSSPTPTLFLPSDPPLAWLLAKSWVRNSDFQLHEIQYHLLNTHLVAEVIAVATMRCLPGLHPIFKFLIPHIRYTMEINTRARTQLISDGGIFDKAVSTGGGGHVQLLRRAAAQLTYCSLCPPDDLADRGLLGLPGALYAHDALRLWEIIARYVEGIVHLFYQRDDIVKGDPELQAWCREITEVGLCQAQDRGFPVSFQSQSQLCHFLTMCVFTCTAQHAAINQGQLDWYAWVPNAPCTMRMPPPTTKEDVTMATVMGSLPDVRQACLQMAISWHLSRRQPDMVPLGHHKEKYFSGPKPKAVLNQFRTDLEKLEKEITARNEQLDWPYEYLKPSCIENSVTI
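Lipoxygenase turnover measured by absorbance at 573 and 405 nm after Fe-XO development. Human 12hLO 150 nM, arachidonate 40 uM, pH 7.0 Hepes buffer with detergent; 15 min compound preincubation, 30 min reaction.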
IMPase inh: IMPase inhibition in cells. CHO-M1 cells, IP1 accumulation, HTRF TR-FRET ratio. inhibition (IP1 accumulation), % at 46.1 µM. AID 901. P97697. 120,000 tested, under 10 active; active = well fitted curve in the direction sought with a large enough effect in the signal ratio, not every such curve was filed as active; inconclusive = small, poorly fitted or top-dose-only effect, or a change in a side signal; inactive = no such curve, though single readings can be large or run the other way; the % refers to the signal ratio;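 also: cells stimulated with carbachol in lithium chloride buffer; plate controls were DMSO basal wells for no effect and reference inhibitor wells for full effect; higher means more IMPase inhibition seen as more IP1 and lower FRET ratio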
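Elevated IP1 in lysates lowers TR-FRET signal (665/620 ratio and 620 channel reported). Cells were CHO-M1, given carbachol (50 uM as added) plus 50mM LiCl, pH 7.4, 30 min, 37C; compounds titrated up to 46 uM; AC50 by Hill equation.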
IMPase Li cell: membrane-permeable IMPase blocker, potentiated with lithium | CHO-M1 cells, IP1 TR-FRET (IP-One), carbachol + lithium | 0.35% of 210,000 active | AID 1457 | Potency, µM (doses to about 59.4 µM), without a hit: at the top dose activity, negative = IMPase inhibition, hits mostly inhibitors;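 also: IP1 builds up when IMPase is blocked and the TR-FRET signal falls; potency is read from the fitted curve at half-maximal effect; plate controls were basal vehicle for no effect and high inhibitor control for full effect; nearly all actives have a fitted effect of over 50% in size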
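Test compounds were applied to CHO-M1 cells previously cultured for 16–30 h at 2000 per well. A small lithium amount accompanied them; after 30 min at 37C, IP1 was quantified by TR-FRET.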
PNC inhibitor: inhibitors of perinucleolar compartment assembly | PC3M PTB-GFP, PNC prevalence imaging, 16 h; hits give low values | activity change (PNC), negative = inhibition, % at 10 µM | 3.1% of 140,000 active | AID 2417;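 active = readout at or below -70, meaning at least 70% loss of cells showing the perinucleolar compartment, a nuclear body marking cancer cells; inconclusive = readout between -30 and a set limit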;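 also: plate controls were DMSO wells for no effect and camptothecin positive control wells for full effect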
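PC3M cells stably expressing PTB-GFP, 750–1000 cells/well, treated 16 h at 37 °C with compound (23 nl of library stock), in duplicate. After paraformaldehyde fixation and Hoechst stain, imaged at 20x; PNC prevalence scored by image analysis.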
HPGD block: inhibitors of human 15-hydroxyprostaglandin dehydrogenase (HPGD); P15428; purified HPGD, NADH fluorescence kinetic, PGE2 substrate; Potency, µM, inactives show at the highest dose activity change, negative = inhibition, hits mostly inhibitors; 4.3% of 150,000 active; AID 894; active = well fitted inhibition curve with a large enough effect, not every such curve was filed as active; inconclusive = small, poorly fitted or top-dose-only effect, or another doubt; inactive = no such curve, though single readings can be large or run the other way; also: potency is read from the fitted curve at half-maximal effect
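NADH formation kinetics: reaction with 30 uM PGE2 and 1 mM NAD+ (final), 20 nM enzyme, Tris-HCl pH 8 with Tween 20, after 15 min compound preincubation at room temperature. Fluorescence change, last versus first of five reads.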
ALDH1A1 inh: blocks purified human ALDH1A1 activity | P00352 | Purified ALDH1A1, NADH fluorescence, propionaldehyde substrate | Potency, µM (highest dose often 75.3 µM), without a hit: at the highest dose activity, negative = inhibition, usual class: inhibitors | 7.3% of 220,000 active | AID 1030; active = well fitted inhibition curve with a large enough effect, not every such curve was filed as active; inconclusive = small, poorly fitted or top-dose-only effect, or another doubt; inactive = no such curve, though single readings can be large or run the other way;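 also: potency is read from the fitted curve at half-maximal effect; plate controls were no enzyme wells and a reference inhibitor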
* marks the source's active call; other numbers are inactive results; ? = inconclusive; nt = not tested or not shown; [ ] = another dose, or the depositor's remark. Unless noted, calls follow the shape of the dose curve; as a rule, active = well fitted curve in the direction sought with a large enough effect; inconclusive = small, poorly fitted or top-dose-only effect, or another doubt; inactive = no such curve, though single readings can be large; an effect the other way counts as inactive or inconclusive. Unless noted, % is scaled to controls: 0 for no effect and ±100 for the full control effect.

SMILES | ALOX12 inhib | IMPase inh | IMPase Li cell | PNC inhibitor | HPGD block | ALDH1A1 inh
O=C(Nc1cccc(O)c1)c1cc(S(=O)(=O)N2CCCC2)ccc1Cl | 1% | -5 | 3%[38.3 µM] | -6 | -7% | 5µM*
Cc1ccc(C(=O)NCCn2cc(SCC(=O)Nc3cc(C)on3)c3ccccc32)cc1 | -9% | 12 | 11%[38.3 µM] | ? | -6% | 13µM*
Cc1ccc(NS(=O)(=O)c2ccc3oc(=O)c4ncn(C)c4c3c2)cc1C | nt | -6 | nt | nt | nt | nt
CCNc1ncc2nc(-c3ccc(Cl)cc3)c(=O)n(C3CC3)c2n1 | -3% | nt | 5µM* | nt | ? | ?
Cc1ccccc1C(=O)c1c[nH]c(C(=O)NCC2CCCO2)c1 (stereo unspecified) | -3% | -4 | -2%[38.3 µM] | 25 | 6.3µM* | ?
Cc1cccc(/C=C/C(=O)c2cc(Br)ccc(=O)c2O)c1 | ? | 4 | 17%[38.3 µM] | -4 | -26% | 20µM*
CC1=NN(Cc2ccccc2)C(=O)C1C(c1ccc(Cl)cc1)C(C#N)C#N (stereo unspecified) | -4% | nt | 3% | -14 | 28µM* | 25µM*
C/C=C1\C(=O)CC2C3CCC4=CC(=O)CC[C@]4(C)C3CC[C@]12C (stereo partly specified) | 0%[0.00818 µM] | nt | 19% | nt | -12% | 4%
Cc1c(C(=O)OC2CCCCC2)[nH]c2c1C(=O)CC(c1ccccc1)C2 (stereo unspecified) | nt | -1 | nt | nt | nt | nt
CN(Cc1ccco1)c1ncncc1-c1cccnc1 | nt | nt | 0% | nt | nt | ?
Cc1cccc(NC(=O)Cn2c(=O)n3nc(CCn4nc(C)cc4C)nc3c3ccccc32)c1 | 0% | 1 | -5%[38.3 µM] | 43 | -24% | 14µM*
O=C(O)c1cccc(N2C(=O)c3ccc(Oc4ccc(Cl)cc4)cc3C2=O)c1 | nt | nt | nt | nt | nt | 8%
Cc1ccc(-c2cc(C(=O)O)c3cc(Br)ccc3n2)o1 | -1% | nt | 11µM* | -28 | ? | ?
COc1ccccc1C(=O)N1CCN(S(=O)(=O)c2ccccc2)CC1 | 0% | -9 | -23%[38.3 µM] | 46 | 0% | 0%
CC1CC2C(C(O)C[C@]3(C)C2CC[C@]3(O)C(=O)CO)[C@]2(C)C=CC(=O)C=C12 (stereo partly specified) | -5% | nt | 9% | nt | -3% | -1%
FC(F)(F)c1ccc(C2[C@H]3CN(CC4CCCCC4)[C@H](c4ccccc4)C34CC2(c2ccccc2)C4)cc1 (stereo partly specified) | -5% | nt | 1% | nt | -10% | -9%
CC1(C)OC(=O)C(=NNc2ccc(Cl)cc2)C(=O)O1 | -16% | 6 | 19%[38.3 µM] | 5 | -27% | 3.2µM*
O=C(NCC1CCCO1)c1ccc(COc2ccccc2Br)cc1 (stereo unspecified) | -4% | nt | -12% | 20 | 4µM* | 2%
NC(=O)CCN1CCCCC1 | nt | nt | -6% | nt | nt | 4%
Cc1cc(SCC(=O)c2cccs2)nc2ccccc12 | 15% | -2 | 8% | ? | 4.5µM* | ?
O=C(NCc1ccco1)c1cc([N+](=O)[O-])cc([N+](=O)[O-])c1 | 1% | nt | -2% | 445 | -8% | ?
Cc1nnc(N2CCOCC2)c2nn(-c3ccccc3)c(C)c12 | 2% | nt | 11% | 36 | -13% | 0%
Cc1cc(NC(=O)CCc2ccc(S(=O)(=O)N3CCOCC3)cc2)n(-c2ccccc2)n1 | -5% | 4 | 10% | -100* | -8% | 2%
CC1CCCCN1c1nc2nonc2nc1N1CCCCC1C (stereo unspecified) | 3% | 7 | 23% | ? | -14% | 2.2µM*
O=C1CC(c2nnc(Cc3cccc(Cl)c3)o2)CN1c1ccccc1 (stereo unspecified) | nt | -4 | nt | nt | nt | nt
Cc1nn(CC(=O)Nc2ccc3c(c2)nc(CN2CCCC2)n3C)c(=O)c2ccccc12 | -5% | -4 | 1%[38.3 µM] | -100* | -3% | -1%
CCOC(=O)C1CCN(CC(=O)N2C(C)CCCC2C)CC1 (stereo unspecified) | -1% | -3 | 17%[38.3 µM] | -7 | -19% | 11µM*
CCCCN=c1scc(-c2ccc3c(c2)NC(=O)CO3)n1N=C1CCCC1 | -8% | 6 | 21%[38.3 µM] | 25 | ? | 3.2µM*
O=C(CSc1nc2c(c(C(F)(F)F)n1)CCc1ccccc1-2)NCc1ccccc1 | 5% | -20 | 10µM* | 8 | ? | ?

Assay outcomes: PubChem, National Center for Advancing Translational Sciences (NCATS)
